TDP1 block: inhibitors of human tyrosyl-DNA phosphodiesterase TDP1; recombinant TDP1, AlphaScreen DNA substrate cleavage; AID 485290; Potency, µM (top dose mostly 130 µM), for the others: at the highest dose activity change, negative = inhibition, usual class: inhibitors; hit rate 0.28% among 350,000; note: potency is the fitted concentration of half-maximal effect; nearly all actives have a fitted effect of over 40% in size
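Compounds were preincubated with Tdp1 (1 nM final) for 15 min at room temperature before substrate (15 nM final) started a 5 min reaction; beads (10 ug/ml final) were then added for 10 min before AlphaScreen detection.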
DT40 TDP1 CPT: DT40-hTDP1 cell growth loss with CPT; chicken DT40 Tdp1-/-;hTDP1 cells + 20 nM CPT, ATP luminescence, 48 h; Potency, µM (top dose mostly 46.2 µM), for inactives: at the top dose activity change, negative = growth inhibition, hits mostly inhibitors; hit rate 12% among 420,000; AID 686979; note: potency is the fitted concentration of half-maximal effect; nearly all actives have a fitted effect of over 55% in size
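Cell growth measured by CellTiter-Glo luminescence after a minimum 48 h, 37 C compound exposure with 20 nM CPT in Tdp1-knockout DT40 cells stably expressing hTDP1, seeded 400/well; qHTS titration format.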
IL1B secr inh: blocks inflammasome-driven IL-1 beta release; THP-1 LPS/ATP IL-1B secretion, AlphaLISA, 16 h; hits give low values; AID 743279; hit rate 4.7% among 360,000; activity change, % at 57.5 µM; in the data active = activity change below about -50%; inconclusive = mostly about -30% to -49%
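Secreted IL-1B measured by AlphaLISA bead assay after 16 h compound exposure of THP-1 cells; compounds (final up to 57.5 uM) added 1 h before LPS (250 ng/mL) and ATP (1.25 mM) stimulation; lower signal means less secretion.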
Six1-Eya2 blk: Six1/Eya2 interaction inhibition. Q15475+O00167. AlphaScreen GST-Six1/His-Eya2 binding, biochemical; hits give low values. activity change, % (no concentration beside the values). hit rate 0.56% among 360,000. AID 651725; in the data active = activity change below about -65%; inconclusive = mostly about -30% to -63%
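Six1/Eya2 binding was read as AlphaScreen signal after compounds were pinned into GST-Six1 plus His-tagged Eya2 (5X stock 250/500 nM) in pH 8.0 Tris/NaCl/TCEP buffer, beads added, then incubated 1 h, 37 C, dark.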
DT40 TDP1 no CPT: qHTS for Inhibitors of human tyrosyl-DNA phosphodiesterase 1 (TDP1): qHTS in cells in absence of CPT. DT40 Tdp1-/- hTDP1 cells, no CPT, ATP luminescence, 48 h. AID 686978, 2013. Potency, µM (titrated, usually from 46.2 µM), without a hit: at the highest dose activity change, negative = growth inhibition, most hits filed as inhibitors. hit rate 15% among 420,000; note: potency is the fitted concentration of half-maximal effect; nearly all actives have a fitted effect of over 55% in size
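Camptothecin absent (DMSO only). Human TDP1-complemented DT40 knockout cells, 400 cells/well, 37 °C for minimum 48 hr; ATP measured via CellTiter-Glo, 30 min dark incubation, luminescence.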
CtBP-E1A blk: blocks the CtBP interaction with E1A; hit rate 0.49% among 340,000; activity change, % (no concentration beside the values); AlphaScreen GST-E1A/His-CtBP binding, 1536-well; hits give low values; AID 651724; in the data active = activity change below about -65%; inconclusive = mostly about -30% to -63%
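In 5 uL wells, 23 nL compound meets equimolar GST-E1A and His-CtBP (5X stock 125 nM each) for 2 h, 37 °C. Beads (5X, 50 ug/mL) then 1 h, 37 °C, dark.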
Active calls of the source: *; [ ] = remark or other dose. In the library only some 18% were active in any assay of this set; here they are far more common. Unless noted, calls come from the whole dose curve; as a rule, active = well fitted curve in the direction sought with a large enough effect; inconclusive = small, poorly fitted or top-dose-only effect, or another doubt; inactive = no such curve, though single readings can be large; an effect the other way counts as inactive or inconclusive. % is set by controls: 0 for no effect and ±100 for the full control effect.

What do the screens show for `Cn1c(/C=N/NC(=O)c2ccccc2)nc2ccccc21`?
TDP1 block: inconclusive; DT40 TDP1 CPT: inconclusive; IL1B secr inh: 57; Six1-Eya2 blk: -8; DT40 TDP1 no CPT: 26µM*; CtBP-E1A blk: 9

How did COc1ccc(NC(=O)c2ccc3c(SCC(=O)O)c4c(nc3c2)CCCC4)cc1Cl do in these assays?
TDP1 block: 2%

What do the screens show for `COc1ccc(C(=O)NCC(=O)NC2=NCCS2)cc1`?
TDP1 block: 10%; DT40 TDP1 CPT: -1%; IL1B secr inh: 15; Six1-Eya2 blk: -1; DT40 TDP1 no CPT: -9%; CtBP-E1A blk: -2

How did O=C(Nc1ccc2c(c1)OCO2)c1cc(C2CCCCN2C(=O)c2ccc3c(c2)CCO3)on1 (stereo not given) do in these assays?
DT40 TDP1 CPT: 26µM*; IL1B secr inh: -13; Six1-Eya2 blk: -8; DT40 TDP1 no CPT: 26µM*; CtBP-E1A blk: 0

What do the screens show for `Cc1cc2c(OCC(O)CNCc3ccco3)cccc2[nH]1` (stereo not given)?
DT40 TDP1 CPT: -17%; IL1B secr inh: -19; Six1-Eya2 blk: -24; DT40 TDP1 no CPT: 16%; CtBP-E1A blk: 0

What do the screens show for `CCOc1ccc(OCC)c(NC(=O)CN2CCN(CC)CC2)c1`?
TDP1 block: -11%[56.1 µM]; DT40 TDP1 CPT: -7%; IL1B secr inh: 10; Six1-Eya2 blk: -1; DT40 TDP1 no CPT: -20%; CtBP-E1A blk: 2

What do the screens show for `Cc1coc2c(C)c3oc(=O)c(CCC(=O)N4CCCCC4)c(C)c3cc12`?
TDP1 block: 0%; DT40 TDP1 CPT: 13µM*; DT40 TDP1 no CPT: 16µM*

What do the screens show for `Cc1nc(SCC(=O)NCC2CCCO2)c2c3c(sc2n1)CCC3` (stereo not given)?
TDP1 block: 3%; DT40 TDP1 CPT: -16%; IL1B secr inh: -9; Six1-Eya2 blk: -1; DT40 TDP1 no CPT: -16%; CtBP-E1A blk: 6

What do the screens show for `COc1cc(C)ccc1S(=O)(=O)N1CCN(C23CC4CC(CC(C4)C2)C3)CC1`?
TDP1 block: 2%; DT40 TDP1 CPT: inconclusive; IL1B secr inh: -6; Six1-Eya2 blk: 0; DT40 TDP1 no CPT: 16µM*; CtBP-E1A blk: 2

Results for CC(=O)Cn1cnc2c(sc3nc(C)cc(C)c32)c1=O ?
DT40 TDP1 CPT: 2%; IL1B secr inh: -64*; Six1-Eya2 blk: -22; DT40 TDP1 no CPT: inconclusive; CtBP-E1A blk: 2

How did N=c1c2c(ncn1CCCO)Oc1cc(O)ccc1C2c1ccccc1 (stereo not given) do in these assays?
TDP1 block: 4%; DT40 TDP1 CPT: -13%; IL1B secr inh: 7; Six1-Eya2 blk: 13; DT40 TDP1 no CPT: -1%; CtBP-E1A blk: -1

How did CCOC(=O)N1CCN(C(=S)NC(=O)C23CC4CC(CC(C4)C2)C3)CC1 do in these assays?
TDP1 block: 5%; DT40 TDP1 CPT: inconclusive; IL1B secr inh: 14; Six1-Eya2 blk: -17; DT40 TDP1 no CPT: inconclusive; CtBP-E1A blk: 0

What do the screens show for `CCOC(=O)c1ccccc1NC(=O)COC(=O)C(CCSC)NC(=O)COc1ccccc1` (stereo not given)?
TDP1 block: 0%; DT40 TDP1 CPT: inconclusive; IL1B secr inh: 19; Six1-Eya2 blk: -17; DT40 TDP1 no CPT: -27%; CtBP-E1A blk: -5

Results for COC(=O)c1cn(CCOc2ccccc2F)c2ccccc12 ?
TDP1 block: -6%; DT40 TDP1 CPT: -27%; IL1B secr inh: -19; Six1-Eya2 blk: 22; DT40 TDP1 no CPT: -8%; CtBP-E1A blk: 12

How did CC1(C(=O)Nc2ccc3c(c2)OCO3)CCN1C(=O)Cc1cccc2ccccc12 (stereo not given) do in these assays?
DT40 TDP1 CPT: 21µM*; IL1B secr inh: 6; Six1-Eya2 blk: -11; DT40 TDP1 no CPT: 16µM*; CtBP-E1A blk: -7

What do the screens show for `CC(=O)Nc1ccc(NS(=O)(=O)c2ccc(-c3csc(C)n3)s2)cc1`?
TDP1 block: -3%; DT40 TDP1 CPT: -18%; IL1B secr inh: 26; Six1-Eya2 blk: -5; DT40 TDP1 no CPT: inconclusive; CtBP-E1A blk: 0

Source: PubChem BioAssay
